# This is a sample that favours compounds with a hit; in the whole collection about 1.3% have one here.
# pAkt inh: Akt phosphorylation inhibition; 0.32% of 360,000 active; Neuro2A IGF-stimulated pAkt S473 HTRF, 20 min; stronger effect = lower value; activity change, % for hits at 50 µM; AID 651550; in the data active = activity change below about -80%; inconclusive = mostly about -51% to -80%
#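 Neuro2A cells in DMEM with 0.5% FBS, overnight at 37 deg C, given compound at single 50 µM final, then IGF (6 nM final) for 20 min at 37 deg C. Lysed; phospho-Akt Ser473 by HTRF after 24 h, 665/615 ratio.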
# CtBP-E1A inh: inhibitors of CtBP/E1A interaction | activity change, % (no concentration beside the values) | AID 651724 | AlphaScreen GST-E1A/His-CtBP binding, 1536-well; stronger effect = lower value | 0.49% of 340,000 active
#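 Steps: dispense buffer (Tris pH 8.0, NaCl 300 mM, TCEP 1 mM, BSA, Tween 20); add 5X protein mix (GST-E1A, His-CtBP, 125 nM each); pin 23 nL compound; 2 h at 37 °C, dark; add 5X beads (50 ug/mL); 1 h; read.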
# CCT modulator: cytosolic chaperonin activity modulation. purified chaperonin ATPase assay, HTRF ADP detection, 30 min. activity change, % (no concentration beside the values), hits read low. 0.3% of 360,000 active. AID 651819; in the data active = activity change below about -30%
#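 Nucleotide hydrolysis assay: TRiC at 20–40 nM final (set by batch activity) with 10 uM ATP, 30 min at 37 °C, in presence of 76 uM compound. Detection by competitive ADP HTRF, 30 min ambient.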
# Six1-Eya2 inh: inhibitors of human Six1/Eya2 interaction | Q15475+O00167 | AlphaScreen GST-Six1/His-Eya2 binding, biochemical; stronger effect = lower value | activity change, % (no concentration beside the values) | 0.56% of 360,000 active | AID 651725
#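 Homogeneous AlphaScreen proximity assay pairing GST-Six1 with His-tagged Eya2 (added as 5X mix: 250 nM and 500 nM) in 50 mM Tris pH 8.0, 300 mM NaCl, 1 mM TCEP. Glutathione donor and nickel acceptor beads; 1 h, 37 °C, dark.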
# Starred values were filed as active, the others as inactive; i = inactive; u = inconclusive; x = no result given. Rule as the data show it, unless noted: active = activity change below about -65%; inconclusive = mostly about -30% to -63%; inactive = weaker than that. % is scaled to controls: 0 for no effect and ±100 for the full control effect.
SMILES,pAkt inh,CtBP-E1A inh,CCT modulator,Six1-Eya2 inh
CCCCCCCNc1cccc(C)c1,i,-4,0,2
O=C(NCc1ccccn1)C1CC(c2ccc(F)cc2)=NO1 (stereo not given),-112%*,3,-1,5
N#Cc1c(N)n(C2OC(CO)C(O)C2O)c2ncnc(N)c12 (stereo not given),i,9,-2,4
O=C1C(NS(=O)(=O)c2cccs2)=C(N2CCOCC2)C(=O)c2ccccc21,i,-16,-1,-11
NC(=Nc1ccc(N)cc1)C(N)=Nc1ccc(N)cc1,i,u,1,-65*
CCCC(=O)NNc1c2ccccc2nc2ccccc12,i,-13,-3,-11
COC(=O)N/N=C/c1c(C)c(C(=O)c2ccc(F)cc2)n2ccccc12,i,-28,0,-29
COCCN(CCOC)C(=O)c1cc2sc3ccccc3c2s1,i,9,-31*,7
Cc1ccc(/C(O)=C2\C(=O)C(=O)N(CCN(C)C)C2c2ccccc2F)cc1 (stereo not given),i,6,-2,-1
C/C(C/C(C)=C1/SC(=S)NC1=O)=C1\SC(=S)NC1=O,i,u,-2,-71*
Cc1ccc(C(=O)NC2CCN(CC(=O)Nc3ccccc3Cl)CC2)cc1,i,3,-37*,0
CCOC1CCCc2oc(-c3ccc(N(C)C)cc3)c(C(=O)OC)c21 (stereo not given),i,2,0,1
COc1cc(/C=C/C(=O)O)cc(S(=O)(=O)NC2CCCC2)c1OC,i,x,-1,9
CCC(=O)c1cn(CC(=O)Nc2ccc(OC)cc2)c2ccccc12,i,8,1,1
Cc1cc2nc3s/c(=C/c4ccc(-c5ccccc5C(=O)O)o4)c(=O)n3c2cc1C,i,x,-2,u
Cc1cccc(NCc2ccc(O)c3ncccc23)c1C,i,-89*,1,-74*
Cc1ccc(C)c(N(C)C(=O)c2ccc3c(=O)n4c(nc3c2)CCCCC4)c1,x,x,-72*,1
CCOC(=O)c1sc(NC(=S)NC(=O)c2ccc(OC)cc2)nc1C,i,2,-52*,6
CN(C)c1ccc(CNCCC(Cc2ccccc2)c2ccco2)cc1 (stereo not given),i,u,-1,-66*
CNS(=O)(=O)c1cc(C(=O)NCc2ccco2)ccc1Cl,i,21,-3,-69*
Cc1ccc(S(=O)(=O)CC(C)N2CCOCC2)c(S(=O)(=O)CC(C)N2CCOCC2)c1 (stereo not given),i,7,-41*,2
COc1ccc(/C=N/NC(=O)c2cccc(Br)c2)cc1Cn1cc(Cl)cn1,-103%*,15,1,9
O=C(Nc1nc(-c2ccccn2)cs1)C1CC1,i,-72*,1,u
CCOC(=O)N1CCC(n2c(SCC(=O)Nc3nccs3)nc3ccsc3c2=O)CC1,-81%*,-2,-1,1
S=c1[nH]nc(-c2cccc(Br)c2)o1,-108%*,-1,-1,9
SMILES,pAkt inh,CtBP-E1A inh,CCT modulator,Six1-Eya2 inh
CCCCNC(=O)CCCCCNS(=O)(=O)c1ccc(OC)cc1,i,-9,-41*,0
O=C(Nc1nc(-c2ccccn2)cs1)c1ccc(Br)s1,i,-71*,-2,u
CCOC(=O)CSc1nnc(CNc2ccc(Cl)cc2)n1Cc1ccccc1,i,-5,-2,6
CCCCn1nnnc1C(c1ccccc1)N1CCN(c2ccc(C)cc2)CC1 (stereo not given),i,-17,1,-21
Oc1ccc(/C=N\Nc2cc(N3CCOCC3)nc(N3CCOCC3)n2)c(O)c1,i,0,-52*,u
C=CCN(c1ccccc1)S(=O)(=O)c1cccc(C(=O)NC2CCN(Cc3ccccc3)CC2)c1,i,-1,-2,-10
CS(=O)(=O)N(CC(=O)NCCSC1CCCCC1)c1cccc(F)c1,i,-5,-2,-8
CC(Sc1nnc(NC2CCCCC2)s1)C(=O)Nc1ccc2c(c1)C(=O)c1ccccc1C2=O (stereo not given),i,0,3,-75*
CC(=O)Nc1cccc(-c2cn3ccccc3n2)c1,i,7,-2,9
O=C(NNC(=S)NC(=O)c1ccc(F)cc1)c1cccnc1,i,-1,-1,-12
COc1cc(/C=N\NC(=O)c2sc(N)nc2C)cc(OC)c1OC,i,-84*,-3,-82*
CC1CCCCC1NC(=S)NC(=O)c1sc2ccccc2c1Cl (stereo not given),i,-21,-47*,-19
O=C(Cc1ccccc1)Nc1ccc(Cl)cn1,i,-1,2,19
Cc1csc(N=Nc2ccc(N(C)C)cc2)[n+]1[O-],i,u,-2,-77*
c1ccc(-c2n[nH]c(-c3ccccn3)n2)cc1,i,-92*,0,-91*
O=C(NN1C(=O)/C(=C/c2cccs2)SC1=S)c1ccncc1,i,-72*,-1,-70*
COc1cc(CC(=O)OCc2ccccc2F)cc(OC)c1OC,i,13,1,-2
O=C(O)C1CCCN1S(=O)(=O)c1cc(Cl)ccc1Cl (stereo not given),i,9,-56*,5
Cc1ccccc1/C=N/Nc1nc2ccccc2[nH]1,i,-8,-1,12
O=[N+]([O-])c1cc(Cl)ccc1Nc1ccccc1,i,x,1,-78*
O=C(C(=O)N1CCN(c2ccccc2F)CC1)c1ccccc1,i,-1,x,1
O=C(CN(c1ccccc1)S(=O)(=O)c1ccc(F)cc1)NC1CCCCCC1,i,26,-2,0
OC(C1=CC(=Cc2ccncc2)c2ccccc21)c1ccncc1 (stereo not given),i,-7,-1,-14
CCCCC(=O)NC(c1ccc(C(C)C)cc1)c1ccc2cccnc2c1O (stereo not given),i,-22,-2,-24
COc1ccc(CCNC(=O)CCCCCNc2nc(=S)[nH]c3ccccc23)cc1OC,i,-19,-2,u
SMILES,pAkt inh,CtBP-E1A inh,CCT modulator,Six1-Eya2 inh
CCOc1ccccc1N1CCN(C2=C(NS(=O)(=O)c3cccs3)C(=O)c3ccccc3C2=O)CC1,i,-76*,-1,-65*
CCNC(=S)NNC(=O)c1ccccn1,i,-96*,2,-95*
Cc1csc(N/N=C/c2ccccc2F)n1,i,-9,1,-12
CCN(CC)CCNC(=O)C(Oc1ccccc1)Oc1ccccc1,i,3,-1,2
NC(CCc1ccccc1)c1csc(Nc2ccc(C(=O)NCCCO)cn2)n1 (stereo not given),i,-69*,-2,u
COc1cc([N+](=O)[O-])cc(/C=N/NC(=O)c2cccnc2)c1O,i,-92*,-3,-90*
O=C(CN1CCN(Cc2cccc(F)c2)CC1)NCc1ccccc1,i,-6,-3,-12

# Screening data deposited in PubChem by National Center for Advancing Translational Sciences (NCATS).
